Measurements reported in the supplement of paper PMC13380429.

Tested on: Vero E6 infected with SARS-CoV-2
Assay: inhibition of SARS-CoV-2 cytopathic effect; higher = more antiviral protection, active = above 15
Details: 48 h

Measured: inhibition of SARS-CoV-2 cytopathic effect

OCCN(CCO)c1nc(N2CCCCC2)c2nc(N(CCO)CCO)nc(N3CCCCC3)c2n1 [dipyridamole]
inactive: 1 nM -0.67% | 8.33 nM 1.83% | 100 nM 0.53% | 833.33 nM 0.2% | 10000 nM 4.52%

CCN(CC)CCCC(C)Nc1nc(C)cc(Nc2ccc3nc(C)cc(N)c3c2)n1 (stereo not given)
inactive: 1 nM -1.23% | 8.33 nM -0.04% | 100 nM 1.43% | 833.33 nM -0.56% | 10000 nM 0.17%

C=C1C[C@@]2(O)O[C@@]3(C[C@H]2C(C)C)[C@@H](C)CC[C@@H]13 [curcumol]
inactive: 1 nM -2.21% | 8.33 nM -1.48% | 100 nM 1.91% | 833.33 nM 0.52% | 10000 nM -2.49%

Nc1nc(Cl)nc2c1ncn2[C@@H]1O[C@H](CO)[C@@H](O)[C@@H]1F [clofarabine]
inactive: 1 nM 0.13% | 8.33 nM 2.08% | 100 nM 1.42% | 833.33 nM 2.37% | 10000 nM 3.69%

NC[C@H]1O[C@H](O[C@H]2[C@H](O)[C@@H](O[C@H]3O[C@H](CO)[C@@H](O)[C@H](N)[C@H]3O)[C@H](N)C[C@@H]2N)[C@H](N)[C@@H](O)[C@@H]1O [bekanamycin]
inactive: 1 nM -0.6% | 8.33 nM -0.02% | 100 nM -0.32% | 833.33 nM 0% | 10000 nM -1.85%

CCN1CCN(c2cc3c(cc2F)c(=O)c(C(=O)O)cn3C2CC2)CC1 [enrofloxacin]
inactive: 1 nM 2.85% | 8.33 nM 4.7% | 100 nM 2.54% | 833.33 nM 2.88% | 10000 nM 5.39%

CCc1cc2cc(OC)c(OC)cc2c(Cc2ccccc2)n1 [moxaverine]
inactive: 1 nM 3.28% | 8.33 nM 0.47% | 100 nM 0.44% | 833.33 nM 0.83% | 10000 nM 4.26%

N#Cc1ccccc1-c1cc(-c2ccccn2)cn(-c2ccccc2)c1=O [Perampanel]
inactive: 1 nM 2.02% | 8.33 nM 0.93% | 100 nM 4.1% | 833.33 nM -0.14% | 10000 nM -5.2%

Fc1ccc2nc(CCC#Cc3ccccn3)cn2c1 [dipraglurant]
inactive: 1 nM 0.01% | 8.33 nM 0.17% | 100 nM 0.87% | 833.33 nM 1.2% | 10000 nM 2.02%

c1ccc2nc(N3CCNCC3)ccc2c1 [quipazine]
inactive: 1 nM 2.16% | 8.33 nM -1.97% | 100 nM -0.43% | 833.33 nM 1.22% | 10000 nM -2.16%

CCOC(=O)c1cncn1[C@H](C)c1ccccc1 [etomidate]
inactive: 1 nM 0.18% | 8.33 nM -0.71% | 100 nM -2.47% | 833.33 nM 1.97% | 10000 nM 0.06%

CC[C@H](C)n1cc(C)c2c(C(=O)NCc3c(C)cc(C)[nH]c3=O)cc(-c3ccc(N4CCNCC4)nc3)cc21
inactive: 1 nM 1.2% | 8.33 nM 2.76% | 100 nM 2.26% | 833.33 nM 1.5% | 10000 nM -4.63%

C[C@@]1(CO)[C@H](O)CC[C@@]2(C)[C@H]1CC[C@H]1C[C@@H]3C[C@@]12CC[C@]3(O)CO [aphidicolin]
inactive: 1 nM -5.87% | 8.33 nM -3.68% | 100 nM -2.81% | 833.33 nM -0.76% | 10000 nM -2.66%

O=C(c1ccc(F)cc1)N1CCC[C@H](c2nc(-c3ccc(F)cc3)no2)C1
inactive: 1 nM -1.67% | 8.33 nM -0.59% | 100 nM -0.85% | 833.33 nM 0.74% | 10000 nM 2.44%

OC[C@H]1O[C@@H](OCCc2ccc(O)cc2)[C@H](O)[C@@H](O)[C@@H]1O [salidroside]
inactive: 1 nM -0.77% | 8.33 nM 0.23% | 100 nM -0.6% | 833.33 nM 0.45% | 10000 nM -0.54%

CN(Cc1cc(Br)cc(Br)c1N)C1CCCCC1 [bromhexine]
inactive: 1 nM 0.85% | 8.33 nM 0.02% | 100 nM 2.7% | 833.33 nM 3.11% | 10000 nM 11.6%

Cc1cc(SCc2sc(-c3ccc(C(F)(F)F)cc3)nc2C)ccc1OCC(=O)O
inactive: 1 nM -0.18% | 8.33 nM 1.2% | 100 nM 0.1% | 833.33 nM 1.79% | 10000 nM -2.99%

O=C1C2C=Nc3ccccc3C2=NN1c1ccc(Cl)cc1 (stereo not given)
inactive: 1 nM 0.17% | 8.33 nM -0.02% | 100 nM 1.99% | 833.33 nM 3.3% | 10000 nM -0.09%
